A number with no mark means an inactive call. Activity calls are given as the source filed them. Calls follow the shape of the dose curve; as a rule, active = well fitted curve in the direction sought with a large enough effect; inactive = no such curve, though single readings can be large or run the other way.

The assay can be described thus: Retest of LOPAC molecules that induce DNA re-replication in SW480 adenocarcinoma cells. The settings on record: Hoechst DNA content imaging, 48 h; series mostly up to 45.1 µM; activity, positive = re-replication: at the top concentration. An excerpt:
NIH Molecular Libraries Probe Production Network [MLPCN] NIH Chemical Genomics Center [NCGC] MLPCN Grant: Fast Track K99 CA136555 Assay Provider: Melvin DePamphilis, NICHD, NIH Assay Overview Eukaryotic cells normally restrict genome duplication to once per cell division. When this process is aberrant, DNA re-replication occurs when cells reinitiate DNA replication before the first round of replication is complete. DNA re-replication induces the DNA damage response, arrests cell proliferation, and triggers apoptosis. The cell cycle components cyclin A, Cdt-1, Cdc6 and geminin are critical regulators of this process and their misregulation results in DNA re-replication in normal and cancer cells. To identify compounds that induce re-replication in normal cells, an image-based assay was used to measure DNA content of nuclei, as detected by the fluorescent DNA binding dye, Hoechst. Cell nuclei were imaged by a fluorescence scanning plate imager and compounds that induce DNA re-replication were identified by the increase of nuclei with elevated fluorescence intensity.
Assay Protocol Summary For screening, 250 cells in 5 uL/well were dispensed into black clear 1536-well plates (Aurora) using a solenoid-based dispenser. Following transfer of 23 nL compound or DMSO vehicle by a pin tool, the plates were incubated 48 hr at 37 C and 5% CO2. After addition of 1 uL/well Hoescht stain, the plates were incubated 40 min at 37 C, 5% CO2 and total intensity of fluorescent objects (nuclei) were enumerated by an Acumen Explorer Ex3 (TTP LabTech) fluorescence scanning plate imager (405 nm excitation, 500-530 nm emission). Keywords: NIH Roadmap, MLPCN, MLI, MLSMR, qHTS, NCGC, DNA replication, cancer
Take `COc1cc2c(cc1O)CC[C@@H]1[C@@H]2CC[C@]2(C)[C@@H](O)CC[C@@H]12`: the Potency was 6730 nM (active).

As for `CC(=O)O[C@H]1C(=O)[C@@]2(C)C([C@H](OC(=O)c3ccccc3)[C@]3(O)C[C@H](OC(=O)[C@H](O)[C@@H](NC(=O)c4ccccc4)c4ccccc4)C(C)=C1C3(C)C)[C@]1(OC(C)=O)CO[C@@H]1C[C@@H]2O` (stereo not given in full), the Potency was 169 nM (active). Turning to `O=c1cc(-c2ccccc2)[nH]c2nc(Cl)ccc12`, the Potency is 1690 nM (active). As for `C[C@@H](Oc1ccc(Oc2cnc3ccc(Cl)cc3n2)cc1)C(=O)O`, the “activity, positive = re-replication” value is -22.5%. The same measure, in the same setting: next, `CCCCCCN(CCCCCC)C(=O)Cc1c(-c2ccc(F)cc2)[nH]c2ccccc12`: -26.7%.

These data come from PubChem BioAssay AID493165 (National Center for Advancing Translational Sciences (NCATS), 2011).
